# Screening results from PubChem.
# WT yeast gro inh – growth inhibition of WT yeast, mitochondrial fusion screen; AID 1362; inhibition, % at 10 µM; hit rate 2.1% among 190,000; mitochondrial fusion phenotypic screen, WT strain; in the data active = inhibition above about 58%; tested in S. cerevisiae
# CHOP inhibitor – inhibitors of CHOP induction in ER stress response; inhibition, % at 10 µM; AID 2732; hit rate 3.8% among 220,000; CHO-K1 CHOP-promoter luciferase, tunicamycin-induced, 15-18 h;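 active = compounds that reduced the stress-induced luciferase reporter signal by more than about 70% of percent inhibition, limit read from the data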;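 note: 0% = tunicamycin plus vehicle and 100% = wells without tunicamycin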
# L major viab – Leishmania major promastigote growth inhibition | Leishmania major promastigotes, resazurin fluorescence viability | inhibition, % at 10 µM | hit rate 9% among 200,000 | AID 1063; in the data active = inhibition above about 50%;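 note: promastigotes grown with compound for 44 hours at 28 °C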
# Arbovirus inh – antivirals against arbovirus infection; arbovirus infection cell-based antiviral screen; inhibition, % at 10 µM; hit rate 0.37% among 200,000; AID 1251; in the data active = inhibition above about 30%
# * hit, by the source's call; nt = not tested or not shown. Shown are actives, neighbours in structure and some others; about 12% of the full set was active somewhere.
SMILES,WT yeast gro inh,CHOP inhibitor,L major viab,Arbovirus inh
Cc1ccccc1-n1c(O)c(C=Nc2ccc(N(C)C)cc2)c(=O)[nH]c1=O,-5,34,58*,2
CN1C2CCC1CC(=NO)C2,-1,11,-7,-2
CCCCCCn1c(=O)c(C(=O)Nc2nc(CC(=O)OCC)cs2)c(O)c2ccccc21,nt,84*,nt,nt
CC1CCN(C(=O)c2ccc(N3CC4CC(C3)c3cccc(=O)n3C4)c([N+](=O)[O-])c2)CC1 (stereo not drawn),-23,25,71*,-5
CC(O)C(C)OC(=O)[C@@H]1C[C@@H]2c3cccc4c3c(cn4C(C)C)C[C@H]2N(C)C1 (stereo partly drawn),nt,0,nt,nt
Clc1ccc(N2CC3CCC(C2)N3)nn1,nt,4,nt,nt
Cc1cccc(N2C(=O)NC(=O)/C(=C\c3cc(C)n(-c4sc5c(c4C#N)CCCC5)c3C)C2=O)c1C,20,22,-3,4
Cc1ccc(C2(O)CC(C)N(C)CC2C)cc1 (stereo not drawn),15,-5,88*,9
CN1c2ccc([N+](=O)[O-])cc2CC2(C(=O)NC(=O)N(c3ccccc3)C2=O)C1c1ccccc1 (stereo not drawn),-7,24,58*,7
O=c1[nH]c(O)c(Cc2ccc3c(c2)OCO3)c(=O)[nH]1,nt,-14,nt,nt
CCN(CC)c1ccc(CNCCc2ccc(F)cc2)cc1,5,43,96*,-33
CC(=O)N1CCCSC1=Nc1ccccc1,-4,18,70*,1
Cc1ccc(CN2C(=O)NC(=O)C3(Cc4c(nc5ccccn5c4=O)N4CCCCCC43)C2=O)cc1 (stereo not drawn),31,86*,85*,-10
CCC(=NCc1ccc2c(c1)OCO2)c1c(O)n(C2CCCCC2)c(=O)[nH]c1=O,62*,31,17,-24
O=C(NCC(c1cccnc1)N1CCN(c2ccccc2F)CC1)Oc1ccccc1 (stereo not drawn),-13,28,97*,11
COc1ccc(C)cc1NC1=NCCCS1,10,2,5,-2
Cc1cccc(CN2CCCC(C(=O)c3ccc(C(F)(F)F)cc3)C2)n1 (stereo not drawn),17,-50,79*,13
O=C(c1ccc(Cl)cc1)C1CCCN(Cc2ccc3c(c2)OCCO3)C1 (stereo not drawn),33,31,92*,-3
COc1cc(/C=N/NP(=S)(c2ccccc2)c2ccccc2)ccc1O,18,24,81*,-37
CN1CCN(c2cc(N3CCCC3)c([N+](=O)[O-])cc2F)CC1,18,8,99*,-8
CCn1cc(C(=O)c2cccs2)c2ccccc21,2,77*,4,4
Cc1cc(/C=C2/C(=O)NC(=O)N(C)C2=O)c(C)n1-c1ccccc1,-5,9,-3,4
COc1ccc2c(c1OC)C(=O)OC2c1c(O)n(C2CCCCC2)c(=O)[nH]c1=O (stereo not drawn),-3,18,-6,-1
COc1cc2ccccc2cc1C(=O)Nc1ccc(Cc2ccncc2)cc1,50,67,99*,-35
Nc1c(C(=O)NCCN2CCOCC2)c2nc3ccccc3nc2n1Cc1ccccc1,nt,34,nt,nt
SMILES,WT yeast gro inh,CHOP inhibitor,L major viab,Arbovirus inh
COc1cccc(/C=C2\N=C(c3cncc(Br)c3)OC2=O)c1,7,85*,-8,4
Cc1ccc(CN2C3CCCC2CC(NC(=S)NCc2ccccc2)C3)cc1 (stereo not drawn),33,10,92*,-24
COc1ccc(OC)c(N2C(=O)NC(=O)/C(=C\c3ccc([N+](=O)[O-])s3)C2=O)c1,9,-53,100*,10
NP(=O)(OCC(F)(F)F)Oc1ccccc1 (stereo not drawn),nt,nt,-5,nt
CC(C)=CCOc1c2occc2cc2ccc(=O)oc12,0,13,1,-10
CCCCCn1c(=O)c(C(=O)NCc2ccncc2)c(O)c2ccccc21,3,8,28,-39
CC1(C)C2CC=C(CN3CCOCC3)C1C2 (stereo not drawn),13,-6,64*,5
O=C1NC(=O)C(CCc2ccncc2)(CCc2ccncc2)C(=O)N1CCc1ccccc1,-6,-8,0,4
CCn1c(C)c(C(=O)O)c2cc(OC)ccc21,1,14,-4,-4
CC(C)CN1CCN(Cc2cccc3c2OCO3)CC1CCO (stereo not drawn),-14,-7,11,4
O=C1NC(=O)C(CCc2ccncc2)(Cc2ccc3c(c2)OCO3)C(=O)N1CCc1ccccc1 (stereo not drawn),33,63,100*,4
Cc1nn(Cc2ccccc2)c(Cl)c1C(=O)OC(C)C(=O)Nc1ccc(F)cc1Cl (stereo not drawn),12,54,-2,-14
CC(C)CCNC(=O)c1c(N)n(CC2CCCO2)c2nc3ccccc3nc12 (stereo not drawn),nt,76*,11,-49
CCCCCCn1c(=O)c(C(=O)Nc2c(C)n(C)n(-c3ccccc3)c2=O)c(O)c2ccccc21,nt,90*,nt,nt
